Shown are actives, neighbours in structure and some others; about 6% of the full set was active somewhere.
D1 antag: human D1 dopamine receptor antagonism; P21728; HEK293 TREx D1 cells, calcium flux, dopamine EC80; stronger effect = lower value; activity change, negative = inhibition, % at 10 µM; 360,000 compounds, 3.2% hits; AID 504652; in the data active = activity change below about -30%; note: % is set by controls: 0 for no effect and ±100 for the full control effect
Target sequence (P21728 whole entry, looked up): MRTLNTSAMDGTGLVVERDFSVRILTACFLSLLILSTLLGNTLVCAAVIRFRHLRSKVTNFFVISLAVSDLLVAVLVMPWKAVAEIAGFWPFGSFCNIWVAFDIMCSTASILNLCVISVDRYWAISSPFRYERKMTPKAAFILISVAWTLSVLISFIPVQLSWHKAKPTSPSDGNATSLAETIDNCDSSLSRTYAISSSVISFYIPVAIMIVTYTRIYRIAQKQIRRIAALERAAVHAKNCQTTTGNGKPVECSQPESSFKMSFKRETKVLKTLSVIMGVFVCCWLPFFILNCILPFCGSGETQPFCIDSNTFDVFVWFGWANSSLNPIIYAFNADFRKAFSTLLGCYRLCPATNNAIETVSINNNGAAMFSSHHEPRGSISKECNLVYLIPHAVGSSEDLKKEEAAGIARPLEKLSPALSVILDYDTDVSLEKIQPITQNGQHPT
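After overnight tetracycline induction at 30 C, force-coupled D1 HEK293 cells took up a no-wash calcium dye at room temperature. Compounds were added and monitored 180 s, and the response to EC80 dopamine was then recorded.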
D1 ag: activates the human D1 dopamine receptor | P21728 | HEK293 T-REx D1 cells, calcium flux, agonist mode | activation, % at 2 µM | 360,000 compounds, 1% hits; in the data active = activation above about 30%; note: 0% is about no effect
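Tetracycline-induced HEK293 TREx D1 cells, force-coupled to calcium signalling, were dye-loaded with a no-wash calcium kit. Compound was pin-added after a 10 s baseline. Fluorescence was read kinetically at 1 cycle/s for 180 s, with calcium rises flagged as agonism.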
DRD3 antagonist: antagonists of human D3 dopamine receptor; P35462; D3R cells, DiscoveRx beta-arrestin luminescence, antagonist mode; stronger effect = lower value; max response, negative = inhibition, %; 360,000 compounds, 2.5% hits; AID 652054; in the data active = max response below about -50%; note: % is set by controls: 0 for no effect and ±100 for the full control effect
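Cells plated overnight at 1500 cells/well, then exposed to library compounds with dopamine controls for 90 minutes at 37 degrees C. DiscoveRx reagent added for 30–60 minutes at room temperature; luminescence read, quantitative HTS format.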
D1 potentiator: potentiators of human D1 dopamine receptor | HEK293 TREx D1 cells, calcium flux, dopamine EC20 potentiation | potentiation, % at 10 µM | 360,000 compounds, 0.036% hits | AID 504651; in the data active = potentiation above about 30%; note: 0% is about no effect
D3 ag: agonists of human D3 dopamine receptor; AID 652048; 410,000 compounds, 0.58% hits; D3R DiscoveRx beta-arrestin cells, luminescence, 90 min; max activation, %; P35462; in the data active = max activation above about 30%; note: 0% is about no effect
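Agonist mode: compounds and dopamine controls were applied to plated cells for 90 min at 37 degrees C after an overnight attachment at 1500 cells/well. Luminescent read-out followed 30 - 60 minutes at room temperature with DiscoveRx detection reagent.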
The depositor's hits bear a star.

`COc1ccc(F)cc1-c1cc(NC=O)c2ncc(-c3cccc(C(=O)N(C)C)c3)n2c1` gave DRD3 antagonist inconclusive and D3 ag 52*.
Screening Cc1ccc(C)c(NC(=O)CCN2CCCC(C)C2)c1 (centres undefined) returned D1 antag -14, D1 ag 5, DRD3 antagonist -24, D1 potentiator -6 and D3 ag -19.
For c1coc(Cn2nnnc2CN2CCN(C3CCCC3)CC2)c1 the results were D1 antag -8, D1 ag -2, DRD3 antagonist -69*, D1 potentiator -8 and D3 ag -3.
O=C(Nc1ccc2c(c1)CCCN2C(=O)c1ccco1)c1cc([N+](=O)[O-])ccc1Cl was read as D1 antag -42*, D1 ag 1, DRD3 antagonist 8, D1 potentiator -20 and D3 ag 7.
`COc1ccc(C)cc1NS(=O)(=O)c1cccc2nonc12` gave D1 antag 1, D1 ag 0, DRD3 antagonist -52*, D1 potentiator 5 and D3 ag 2.
CN1C(=O)C2(Nc3ccccc3-c3nc4ccccc4n32)c2ccccc21 (centres undefined) was read as D1 antag -10, D1 ag 2, DRD3 antagonist -1, D1 potentiator 4 and D3 ag -10.
`O=C(Nc1ccc(C(=O)O)cc1)/C(=C\C=C\c1ccccc1)NC(=O)c1ccccc1Cl` gave D1 antag 4, D1 ag 1, DRD3 antagonist 7, D1 potentiator -10 and D3 ag 1.
For CCN1c2ccccc2-c2nc(SCC(=O)NCc3ccc(C)cc3)ncc2S1(=O)=O the results were D1 antag -11, D1 ag 4, D1 potentiator -1 and D3 ag -8.
Screening COc1cc(-c2cc(-c3nnco3)c3ccccc3n2)cc(OC)c1OC returned D1 antag -96*, D1 ag 1, DRD3 antagonist 16, D1 potentiator -10 and D3 ag 1.
Screening CCN1CCN(P2(=O)C=C(c3ccccc3)OC(c3ccccc3)=C2)CC1 returned D1 antag 4, D1 ag 6, DRD3 antagonist -81*, D1 potentiator 0 and D3 ag -32.
COc1cccc(CNC(=O)CN2C(=O)COc3ccc(S(=O)(=O)Nc4ccccc4)cc32)c1 was read as D1 antag -3, D1 ag 0, D1 potentiator 0 and D3 ag -7.
`Cc1ccc(-n2ncc3c(Nc4cccc(C(F)(F)F)c4)ncnc32)cc1C` gave D1 antag -17, D1 ag 5, D1 potentiator -4 and D3 ag 8.
Screening Nc1nnc(SC2CC(=O)N(c3ccccc3)C2=O)s1 (centres undefined) returned D1 antag 0, D1 ag 0, DRD3 antagonist -55*, D1 potentiator -1 and D3 ag -1.
CC(C)C[C@@H](CN)NC(=O)c1nc[nH]c1C(=O)N[C@@H](CC(C)C)C(=O)CNC[C@H](C)NC(=O)c1nc[nH]c1C(=O)N[C@@H](CC(=O)O)C(=O)O was read as DRD3 antagonist 2 and D3 ag 46*.
CC(C)Oc1ccc(CN2CCc3nc(Nc4ccc5c(c4)OCCO5)ncc3C2)cc1 was read as D1 antag 8, D1 ag 0, D1 potentiator 2 and D3 ag 5.
`C[C@@H](O)[C@H]1C(=O)N2C(C(=O)O)=C(SCCN=CN)C[C@H]12` gave D3 ag -1.
For Cc1ccc(CNC(=O)C(C)n2c(=O)cc(-c3ccccc3)c3c(C)nn(C)c32)cc1 (centres undefined) the results were D1 antag 24, D1 ag 1, D1 potentiator -3 and D3 ag -4.
Screening COc1ccc(-c2onc(C)c2C)cc1S(=O)(=O)N1CCN(c2ccc(Cl)cc2)CC1 returned D1 antag 5, D1 ag 0, D1 potentiator 3 and D3 ag 10.
For CCc1nc2ccc(C(=O)N(C)CCN(C)C)cn2c1N(C)Cc1cc2ccccc2s1 the results were DRD3 antagonist -69* and D3 ag -27.
`CCCOc1ccc(OCCNC2CCCC2)cc1` gave D1 antag -22, D1 ag 3, DRD3 antagonist -10, D1 potentiator 9 and D3 ag -10.
Screening Cc1ccccc1C(=O)Nc1cccc(NC(=O)c2ccc(C(C)(C)C)cc2)c1 returned D1 antag -3, D1 ag 12, D1 potentiator -2 and D3 ag -15.
For O=C(COC(=O)c1cc(S(=O)(=O)NCc2ccccc2)ccc1O)c1cc2ccccc2o1 the results were D1 antag -62*, D1 ag 2, DRD3 antagonist -12, D1 potentiator -4 and D3 ag -3.
